Screens: PubChem BioAssay, National Center for Advancing Translational Sciences (NCATS)
BAZ2B inh – BAZ2B (human) inhibition; 360,000 compounds, 4.4% hits; AlphaScreen BAZ2B-H3K14Ac peptide displacement; Potency, µM (series often up to 114 µM), for the others: top-dose activity change, negative = inhibition, most hits filed as inhibitors; note: potency is the fitted concentration of half-maximal effect; % is set by controls: 0 for no effect and ±100 for the full control effect; nearly all actives have a fitted effect of over 60% in size
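BAZ2B (50 nM) with biotin-H3(5-23)K14Ac peptide (50 nM) in PBS pH 7.4, 0.01% Tween-20, preformed 30 min, then compound 30 min at room temperature; top concentration 110uM. AlphaScreen streptavidin donor/nickel chelate acceptor beads (10 ug/mL final), 20 min dark, signal read.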
CtBP-E1A blk – inhibitors of CtBP/E1A interaction | activity change, % (test concentration not listed) | AlphaScreen GST-E1A/His-CtBP binding, 1536-well; active compounds read low | 340,000 compounds, 0.49% hits; in the data active = activity change below about -65%; inconclusive = mostly about -30% to -63%; note: % is set by controls: 0 for no effect and ±100 for the full control effect
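Steps: dispense buffer (Tris pH 8.0, NaCl 300 mM, TCEP 1 mM, BSA, Tween 20); add 5X protein mix (GST-E1A, His-CtBP, 125 nM each); pin 23 nL compound; 2 h at 37 °C, dark; add 5X beads (50 ug/mL); 1 h; read.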
G9a block – G9a (human) methyltransferase inhibition | G9a H3K9 monomethylation, AlphaScreen, 2 h | Potency, µM (highest dose often 102 µM), inactives show at the highest dose activity, negative = inhibition, most hits filed as inhibitors | 350,000 compounds, 8.8% hits | AID 504332; note: potency is the fitted concentration of half-maximal effect; % is set by controls: 0 for no effect and ±100 for the full control effect; nearly all actives have a fitted effect of over 75% in size
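G9a (20 nM) was preincubated 15 min with compound, then reacted 2 h at room temperature with 500 nM biotin-H3K9 peptide and 20 µM SAM. Monomethyl-H3K9 detected by AlphaScreen using anti-H3K9me1 antibody.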
Six1-Eya2 inh – blocks human Six1 binding to Eya2 | Q15475+O00167 | AlphaScreen GST-Six1/His-Eya2 binding, biochemical; active compounds read low | activity change, % (concentration not given with the values) | 360,000 compounds, 0.56% hits; in the data active = activity change below about -65%; inconclusive = mostly about -30% to -63%; note: % is set by controls: 0 for no effect and ±100 for the full control effect
Target sequence (O00167 whole entry, looked up): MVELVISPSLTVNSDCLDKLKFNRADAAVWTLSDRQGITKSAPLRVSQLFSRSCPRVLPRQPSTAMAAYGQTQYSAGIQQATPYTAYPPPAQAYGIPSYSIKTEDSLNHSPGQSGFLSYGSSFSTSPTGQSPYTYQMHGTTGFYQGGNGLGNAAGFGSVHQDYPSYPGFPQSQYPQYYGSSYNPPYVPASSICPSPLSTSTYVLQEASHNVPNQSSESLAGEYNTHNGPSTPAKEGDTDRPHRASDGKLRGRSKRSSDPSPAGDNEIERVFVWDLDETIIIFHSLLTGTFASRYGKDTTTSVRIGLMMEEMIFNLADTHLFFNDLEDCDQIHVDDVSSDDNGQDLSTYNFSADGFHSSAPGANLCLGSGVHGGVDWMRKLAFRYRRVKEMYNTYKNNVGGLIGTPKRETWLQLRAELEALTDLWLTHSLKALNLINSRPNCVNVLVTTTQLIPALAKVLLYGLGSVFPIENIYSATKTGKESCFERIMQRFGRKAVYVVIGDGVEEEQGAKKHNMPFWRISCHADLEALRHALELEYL
Target sequence (Q15475 whole entry, looked up): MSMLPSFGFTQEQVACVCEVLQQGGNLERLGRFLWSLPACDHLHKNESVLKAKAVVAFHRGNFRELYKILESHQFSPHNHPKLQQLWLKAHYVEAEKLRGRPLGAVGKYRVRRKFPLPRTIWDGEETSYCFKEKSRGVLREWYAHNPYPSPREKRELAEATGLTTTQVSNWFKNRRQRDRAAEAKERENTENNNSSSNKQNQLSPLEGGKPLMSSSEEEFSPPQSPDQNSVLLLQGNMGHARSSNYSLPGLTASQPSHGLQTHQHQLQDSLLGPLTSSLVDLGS
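AlphaScreen luminescence read after one hour at 37 °C in darkness. Pin-transferred compounds met GST-Six1 and His-Eya2 protein (5X stock 250 nM/500 nM) plus glutathione donor and Ni-chelate acceptor beads (5X, 50 ug/mL).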
HP1b binding inh – blocks HP1-beta chromodomain binding to methylated histone tails. P83916. AlphaScreen HP1-beta / biotin-H3K9me3 peptide binding. Potency, µM (doses to about 114 µM), for the others: at the top dose activity change, negative = inhibition, usual class: inhibitors. 390,000 compounds, 0.56% hits; note: potency is the fitted concentration of half-maximal effect; nearly all actives have a fitted effect of over 70% in size
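AlphaScreen: HP1-beta (50 nM) preformed 30 min with biotin-H3(1-18)K9me3 peptide (50 nM) in PBS pH 7.4, 0.01% Tween-20. Compound added for 30 min at RT, then streptavidin donor/nickel chelate acceptor beads (10 ug/mL) for 30 min.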
JMJD2A Tudor – JMJD2A Tudor domain (human) inhibition | 390,000 compounds, 4.4% hits | AlphaScreen JMJD2A-Tudor / H3K4me3 peptide binding | Potency, µM (top dose mostly 114 µM), inactives show at the top dose activity change, negative = inhibition, actives largely listed as inhibitors; note: potency is the fitted concentration of half-maximal effect; % is set by controls: 0 for no effect and ±100 for the full control effect; nearly all actives have a fitted effect of over 50% in size
The depositor's hits bear a star; [ ] = dose if it differs, or a comment. A selection: hits, their analogues and other compounds. The true share with any hit is near 10%. Unless noted, calls come from the whole dose curve; as a rule, active = well fitted inhibition curve with a large enough effect; inconclusive = small, poorly fitted or top-dose-only effect; inactive = no such curve, though single readings can be large or run the other way.

Results for CCOC(=O)c1ccccc1N/C=C/C(=O)c1cccs1 ?
BAZ2B inh: 18.4%; CtBP-E1A blk: 9.6; G9a block: 31.6µM*; Six1-Eya2 inh: -15.1; HP1b binding inh: 85.3%; JMJD2A Tudor: 16.4%

What do the screens show for `Cc1ccc(NC(=O)CSc2nnc3[nH]c(=O)cc(-c4ccccc4)n23)cc1Cl`?
BAZ2B inh: -12.5%; G9a block: 0.4%[59 µM]; HP1b binding inh: -6.4%; JMJD2A Tudor: inconclusive

How did Cc1cc(C)cc(-n2c(C)cc(/C=N\NC(=O)COc3cccc4cccnc34)c2C)c1 do in these assays?
BAZ2B inh: inconclusive; G9a block: 44.7µM*; Six1-Eya2 inh: -18.4; HP1b binding inh: 1.8%; JMJD2A Tudor: inconclusive

How did COc1ncnc2c1ncn2CCCN1CCN(C(=O)C2CC2)CC1 do in these assays?
CtBP-E1A blk: 7.9; Six1-Eya2 inh: -1.1

What do the screens show for `CCN(C(=O)CSc1nc(-c2ccccc2)no1)c1cccc(C)c1`?
BAZ2B inh: 143.3%; G9a block: 8.4%[59 µM]; HP1b binding inh: 147.3%; JMJD2A Tudor: 92.2%

How did COc1ccc(CNC(=O)CN2C(=O)NC(Cc3ccccc3)(c3ccccc3)C2=O)cc1OC (centres undefined) do in these assays?
BAZ2B inh: 4.1%; CtBP-E1A blk: 9.2; G9a block: 8.91µM*; Six1-Eya2 inh: -4.0; HP1b binding inh: 31.6%; JMJD2A Tudor: -2.3%

Results for CC(=O)c1ccc(NC(=O)c2ccc3nc(-c4ccco4)c(-c4ccco4)nc3c2)cc1 ?
BAZ2B inh: 11.2µM*; CtBP-E1A blk: -17.8; G9a block: 1.78µM*; Six1-Eya2 inh: inconclusive; HP1b binding inh: 8.91µM*; JMJD2A Tudor: 44.7µM*

Results for Cc1nn(CC(=O)N(C)C)c(C)c1S(=O)(=O)N1CCOCC1 ?
BAZ2B inh: -1.0%; CtBP-E1A blk: 8.8; G9a block: -7.6%[12.7 µM]; Six1-Eya2 inh: 0.2; HP1b binding inh: 33.8%; JMJD2A Tudor: 1.3%

Results for O=c1[nH]c2ccccc2n1CCCSCCCn1c(=O)[nH]c2ccccc21 ?
BAZ2B inh: 3.8%; CtBP-E1A blk: -2.2; G9a block: -22.1%; Six1-Eya2 inh: -1.2; HP1b binding inh: 18.8%; JMJD2A Tudor: -18.5%

What do the screens show for `CCCCC(=O)OCC(=O)[C@]1(O)Cc2c(O)c3c(c(O)c2[C@H](OC2CC(NC(=O)C(F)(F)F)C(O)C(C)O2)C1)C(=O)c1c(OC)cccc1C3=O` (some centres undefined)?
G9a block: 8.91µM*

What do the screens show for `c1coc(Cn2c(SCc3nc4ccccc4[nH]3)nnc2-c2cnccn2)c1`?
BAZ2B inh: -8.5%; CtBP-E1A blk: -8.2; G9a block: 31.6µM*; Six1-Eya2 inh: -3.9; HP1b binding inh: 38.9%; JMJD2A Tudor: inconclusive

What do the screens show for `CCC(C(=O)Nc1nc(C)c(C)s1)c1ccccc1` (centres undefined)?
BAZ2B inh: 50.1µM*; CtBP-E1A blk: -1.3; G9a block: -7.9%[0.501 µM]; Six1-Eya2 inh: -9.4; HP1b binding inh: 11.0%; JMJD2A Tudor: -23.4%

What do the screens show for `C(=N\N1CCN(C2c3ccccc3-c3ccccc32)CC1)/c1ccccn1`?
BAZ2B inh: 20µM*; CtBP-E1A blk: -19.7; G9a block: 47.7%[0.501 µM]; Six1-Eya2 inh: -6.5; HP1b binding inh: inconclusive; JMJD2A Tudor: 17.8µM*

Results for CCc1ccc(C2CC(=O)c3c([nH]c(C(=O)OCCOc4ccccc4)c3C)C2)cc1 (centres undefined) ?
BAZ2B inh: -2.8%; G9a block: -3.2%[59 µM]; HP1b binding inh: 30.8%; JMJD2A Tudor: -10.3%

How did COC(=O)c1ccccc1NC(=O)Cn1c(=O)nc(-c2ccccc2)c2cc(Cl)ccc21 do in these assays?
BAZ2B inh: -6.9%; G9a block: 5.7%[59 µM]; HP1b binding inh: 14.7%; JMJD2A Tudor: -12.3%

How did COC1(OC)N=C(N)C2(C#N)C(c3ccc(F)cc3)C12C#N (centres undefined) do in these assays?
BAZ2B inh: -33.1%; CtBP-E1A blk: 11.4; G9a block: 24.6%[12.7 µM]; Six1-Eya2 inh: 3.3; HP1b binding inh: 11.5%; JMJD2A Tudor: -28.1%

Results for O=S(=O)(c1ccc2[nH]c3c(c2c1)CCCC3)N1CCCCC1 ?
BAZ2B inh: 25.1µM*; Six1-Eya2 inh: inconclusive; HP1b binding inh: 47.3%; JMJD2A Tudor: -0.4%

How did CC(=O)N1CCC2(CC1)C/C(=N\NC(=S)Nc1ccc(C)cc1)c1cc(O)ccc1O2 do in these assays?
BAZ2B inh: inconclusive; CtBP-E1A blk: -13.1; G9a block: 39.8µM*; Six1-Eya2 inh: -14.8; HP1b binding inh: -22.9%; JMJD2A Tudor: inconclusive

Results for COc1ccc2cc3cc(C(=O)Nc4ccccc4C)oc3nc2c1 ?
G9a block: inconclusive; HP1b binding inh: 7.4%; JMJD2A Tudor: -26.0%

What do the screens show for `COC(=O)[C@@]12C[C@@H](CC(=O)NCCc3ccccc3OC)C(=O)N(Cc3ccccc3)C1=CCC(C)(C)C2`?
CtBP-E1A blk: -1.1; Six1-Eya2 inh: -7.7

How did COc1ccc(CN2CCc3ccccc3C2)c(OC)c1 do in these assays?
BAZ2B inh: inconclusive; CtBP-E1A blk: 7.7; G9a block: -128.1%[59 µM]; Six1-Eya2 inh: -2.5; HP1b binding inh: inconclusive; JMJD2A Tudor: 2.82µM*

Results for COc1cccc(C(=O)Nc2ccc3c(c2)C(=O)c2ccccc2C3=O)c1 ?
BAZ2B inh: -35.8%; CtBP-E1A blk: -11.7; G9a block: -14.0%[59 µM]; Six1-Eya2 inh: -13.5; HP1b binding inh: -12.0%; JMJD2A Tudor: 17.8µM*

Results for CCn1c2ccccc2c2cc(NC(=O)CNCC3CCCO3)ccc21 (centres undefined) ?
BAZ2B inh: 50.1µM*; G9a block: 12.6µM*; Six1-Eya2 inh: -0.6; HP1b binding inh: inconclusive; JMJD2A Tudor: -27.1%[11.4 µM]

How did COc1cccc(C2=NOC(C(=O)Nc3ccc4c(c3)OCO4)C2)c1OC (centres undefined) do in these assays?
BAZ2B inh: -8.1%; G9a block: 44.7µM*; Six1-Eya2 inh: -14.1; HP1b binding inh: 0.4%; JMJD2A Tudor: -12.1%

What do the screens show for `CC(C)(C)c1cc(-c2ccccc2)n[nH]1`?
BAZ2B inh: 1.1%; CtBP-E1A blk: 0.0; Six1-Eya2 inh: 0.2; HP1b binding inh: 42.8%; JMJD2A Tudor: -7.0%

Results for Cc1cc(N2CCCC2)ccc1NC(=O)CN1C(=O)NC(C)(c2ccccc2)C1=O (centres undefined) ?
BAZ2B inh: 25.1µM*; CtBP-E1A blk: -20.0; Six1-Eya2 inh: 1.7; HP1b binding inh: -14.0%[57 µM]; JMJD2A Tudor: inconclusive

Results for CC(C)CC(N)c1csc(Nc2ccc(C(=O)NCCO)cc2)n1 (centres undefined) ?
CtBP-E1A blk: -2.1; Six1-Eya2 inh: -8.1
